# Calls of active or inactive are those of the source. Calls follow the shape of the dose curve; as a rule, active = well fitted curve in the direction sought with a large enough effect; inactive = no such curve, though single readings can be large or run the other way.
# Target: D(2) dopamine receptor (Homo sapiens) (UniProt P14416)
# Test: HTS Assay for Allosteric Antagonists of the Human D2 Dopamine Receptor: Hit Validation in primary assay
# Conditions: HEK293 TREx D2, calcium flux, dopamine EC80 antagonism; series mostly up to 41.8 µM
# Source text: Dopamine receptors (DARs) are involved in the etiology and/or therapy of a number of neuropsychiatric and endocrine disorders. For instance, all receptor-based antiparkinsonian drugs work via stimulating the D2 DAR subtype whereas all FDA-approved antipsychotic agents are antagonists of this receptor. […] There are three different types of allosteric modulators that we are seeking, two of which will stimulate or augment receptor signaling, allosteric agonists and potentiators, while the third, allosteric antagonists, will attenuate receptor signaling. The present primary screening assay measures compound antagonism after an EC80 addition of dopamine by tracking calcium flux in a […], inducible Hek293 Trex D2 cell line. NIH Chemical Genomics Center [NCGC] NIH Molecular Libraries Probe Centers Network [MLPCN] MLPCN Grant: NS064831 Assay Submitter (PI): David Sibley
# Freshly passaged cells are plated in 1536 well black, clear bottom plates at a density of 4000 cells/well in 3 ul of complete media containing 1x tetracycline inducer. After an overnight incubation at 30 C in 5% CO2, cells are loaded with 2 ul of the no wash Calcium Assay Kit (ABD Bioquest) and incubated at room temperature for 30 to 90 minutes before it's read.
# D(2) dopamine receptor (Homo sapiens), sequence (P14416 whole entry, looked up): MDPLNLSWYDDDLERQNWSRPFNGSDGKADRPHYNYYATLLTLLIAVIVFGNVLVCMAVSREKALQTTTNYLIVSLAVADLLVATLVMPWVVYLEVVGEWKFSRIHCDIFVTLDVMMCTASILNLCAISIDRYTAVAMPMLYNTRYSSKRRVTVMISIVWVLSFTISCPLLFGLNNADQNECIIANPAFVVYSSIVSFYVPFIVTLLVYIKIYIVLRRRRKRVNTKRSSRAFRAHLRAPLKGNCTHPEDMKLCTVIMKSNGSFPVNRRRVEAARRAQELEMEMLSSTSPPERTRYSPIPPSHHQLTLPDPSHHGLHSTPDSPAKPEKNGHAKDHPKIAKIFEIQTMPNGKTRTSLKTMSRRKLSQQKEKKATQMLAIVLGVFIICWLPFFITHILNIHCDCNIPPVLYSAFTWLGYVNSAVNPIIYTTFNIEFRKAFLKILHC
row,Structure (SMILES),outcome
1,CCN1C[C@@]2(C)CC[C@@H](OC)[C@@]34C2C(O)[C@@]2(OCO[C@]25CC(OC)C2C[C@@]3(O)C5C2O)C14 (stereo not given in full),inactive
2,CN1C2CC(OC(=O)C(CO)c3ccccc3)CC1C(O)C2 (stereo not given),inactive
3,CC(N)C(O)c1ccc(O)c(O)c1 (stereo not given),inactive
4,NNCc1ccccc1,inactive
5,CC1C(=O)OC2O[C@]3(C)CC[C@H]4C(C)CCC1[C@]24OO3 (stereo not given in full),inactive

# Source: PubChem BioAssay AID624453 (National Center for Advancing Translational Sciences (NCATS), 2012)
